Assay results as given in publication PMC5540273 (PLoS ONE, 2017).

Legend:
Conditions in all cases: concentration: 1 μM, replicates: in singlicate; n = 1
[1] = test system: CSF1R-autoinhibited
[2] = test system: CSF1R
[3] = test system: CSK
[4] = test system: CSNK1A1L
[5] = test system: CSNK1A1
[6] = test system: CSNK1D
[7] = test system: CSNK1E
[8] = test system: CSNK1G1
[9] = test system: CSNK1G2
[10] = test system: CSNK1G3
[11] = test system: CSNK2A1
[12] = test system: CSNK2A2
[13] = test system: T1, CTK
T1 construct: gene MATK

[14] = test system: DAPK1
[15] = test system: DAPK2
[16] = test system: DAPK3
[17] = test system: T2, DCAMKL1
T2 construct: gene DCLK1

[18] = test system: T3, DCAMKL2
T3 construct: gene DCLK2

[19] = test system: T4, DCAMKL3
T4 construct: gene DCLK3

[20] = test system: DDR1
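Also: KINOMEscan kinase panel screen.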

| Compound | %Inh [1] [%] | %Inh [2] [%] | %Inh [3] [%] | %Inh [4] [%] | %Inh [5] [%] | %Inh [6] [%] | %Inh [7] [%] | %Inh [8] [%] | %Inh [9] [%] | %Inh [10] [%] | %Inh [11] [%] | %Inh [12] [%] | %Inh [13] [%] | %Inh [14] [%] | %Inh [15] [%] | %Inh [16] [%] | %Inh [17] [%] | %Inh [18] [%] | %Inh [19] [%] | %Inh [20] [%] |
| --- | --- | --- | --- | --- | --- | --- | --- | --- | --- | --- | --- | --- | --- | --- | --- | --- | --- | --- | --- | --- |
| Cl.c1ccc(Cn2ccc3cc(Nc4ncnc5ccccc45)ccc32)cc1 [GW275568] | 0 | 55 | 20 | 0 | 0 | 26 | 55 | 15 | 0 | 22 | 4 | 19 | 0 | 21 | 7 | 30 | 22 | 10 | 2 | 8 |
| O=C(NCCCN1CCCC1=O)c1cnc(NCc2cc(Cl)ccc2Cl)nc1NC1CCNCC1 | 1 | 100 | 0 | 1 | 36 | 28 | 87 | 1 | 0 | 0 | 0 | 7 | 5 | 14 | 0 | 0 | 17 | 12 | 0 | 0 |
| COc1cc2ncnc(Nc3ccc(OCc4ccccc4Br)c(Cl)c3)c2cc1OC.Cl [GI261590] | 10 | 7 | 7 | 0 | 0 | 24 | 24 | 0 | 0 | 27 | 0 | 0 | 0 | 0 | 0 | 17 | 14 | 0 | 21 | 0 |
| FC(F)(F)c1ccc(-c2cc(-c3c[nH]nc3-c3ccccn3)ccn2)cc1 [GW599550] | 33 | 0 | 0 | 0 | 0 | 48 | 45 | 10 | 13 | 13 | 0 | 30 | 0 | 9 | 16 | 99.2 | 10 | 16 | 0 | 0 |
| Clc1cc(Nc2ncnc3cc[nH]c23)ccc1OCc1ccccn1 | 0 | 7 | 17 | 1 | 14 | 4 | 4 | 2 | 11 | 0 | 41 | 31 | 56 | 25 | 0 | 0 | 26 | 21 | 6 | 14 |
| O=C(Nc1ccccc1F)NC1CCN(c2ccnc(Nc3ccc(F)cc3)n2)C1 (stereo not drawn) [GSK1379722] | 7 | 4 | 0 | 0 | 0 | 13 | 27 | 0 | 100 | 8 | 0 | 0 | 0 | 0 | 0 | 5 | 0 | 0 | 5 | 3 |
| C[C@@H]1CCN(C(=O)CO)C[C@@H]1N(C)c1ncnc2[nH]ccc12 | 19 | 8 | 21 | 0 | 33 | 6 | 0 | 0 | 0 | 10 | 0 | 0 | 14 | 2 | 7 | 10 | 6 | 0 | 90 | 0 |
| Cn1ccc2ncnc(Nc3ccc(Oc4cccc(Cl)c4)c(Cl)c3)c21 | 1 | 17 | 46 | 16 | 14 | 10 | 0 | 6 | 0 | 0 | 0 | 39 | 45 | 18 | 0 | 0 | 43 | 5 | 0 | 0 |
| COc1ccc(-c2oc3ncnc(N)c3c2-c2ccc(OC)cc2)cc1 [SB-589132] | 70 | 61 | 0 | 12 | 0 | 11 | 43 | 0 | 0 | 12 | 30 | 40 | 0 | 0 | 0 | 37 | 14 | 7 | 36 | 94.6 |
